A short description of assay [1]: P-glycoprotein substrates identified in KB-3-1 adenocarcinoma cell line, qHTS therapeutic library screen (AID 1346986). Note: nearly all actives have a fitted effect of over 60% in size. Put shortly: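 Counter-screen: cherry-picked hits retested in the KB pair and in HEK-293 pcDNA/MDR-19 cells ± tariquidar. Primary screen used 72 h CellTiter-Glo viability in KB-3-1 and KB-8-5-11.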
The target of assay [2] is Estrogen receptor (Homo sapiens) (UniProt P03372). The assay can be described thus: qHTS assay for small molecule agonists of estrogen receptor alpha signaling (AID 588514; calls by dose curve; note: nearly all actives have a fitted effect of over 70% in size; note: potency is the fitted concentration of half-maximal effect). In short, it runs like this: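 Reporter-gene assay. […] controls beta-lactamase in HEK 293 GripTite cells; after 18 hrs with compound, CCF4 substrate is added for 2 hrs and fluorescence is read.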

Assay [3] is described as follows: Cell Viability - LYMP2-021 (AID 974).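 Note: compound exposure lasts 24 hours at 37 °C; nearly all actives have a fitted effect of over 55% in size.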 Put shortly: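 Concentration-response cytotoxicity in a human lymphoblastoid line: 24 hr treatment at 37 C in complete culture medium, tetraoctylammonium bromide as positive control, luminescent ATP quantitation as viability measure.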
The nature of assay [4]: Cell Viability - LYMP2-023 (AID 975).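 Note: cellular ATP measured by luciferase luminescence as viability proxy; series mostly up to about 92 µM; cells exposed to compound for 24 hours at 37 °C; nearly all actives have a fitted effect of over 55% in size.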 In short, it runs like this: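 Concentration-dependent drop in intracellular ATP measures acute cytotoxicity in a human lymphoblastoid line treated for 24 hours in complete culture medium. AC50 values are taken from Hill-equation fits of qHTS data.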
The nature of assay [5]: Cell Viability - LYMP2-025 (AID 976).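 Note: series mostly up to about 92 µM; cells exposed to compound for 24 h at 37 °C.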 Put shortly:
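In qHTS format, LYMP2-025 lymphoblastoid cells in complete culture medium received compound for 24 hr; ATP-based CellTiter-Glo signal gave viability, with AC50 derived by Hill equation.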

A short description of assay [6]: Cell Viability - LYMP2-002 (AID 977).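 Note: series mostly up to about 92 µM; compound exposure lasted 24 h at 37 °C.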 Put shortly:
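Cytotoxicity is scored as concentration-dependent loss of cellular ATP in a human lymphoblastoid line after 24 hr compound treatment at 37 C. AC50 is obtained by modelling concentration-response data with the Hill equation.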

A short description of assay [7]: Cell Viability - LYMP2-006 (AID 978).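 Note: series mostly up to about 92 µM; cells exposed to compound for 24 hours; nearly all actives have a fitted effect of over 60% in size.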 Put shortly:
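Cells are seeded at 2500 per well and rested 5 hr at 37 C. Compounds are added across a concentration series for 24 hr at 37 C, after which ATP is quantified by luciferase luminescence.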

A short description of assay [8]: Cell Viability - LYMP2-007 (AID 979).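 Note: cells exposed to compound for 24 h before reading; nearly all actives have a fitted effect of over 60% in size.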 In short, it runs like this: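 Acute toxicity is scored as a concentration-dependent fall in intracellular ATP in human lymphoblastoid cells treated 24 hr at 37 C, measured by luciferase luminescence; Hill-equation modelling yields AC50.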
Assay [9] can be described thus: Cell Viability - LYMP2-008 (AID 980).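 Note: cells exposed to compound for 24 h at 37 °C; nearly all actives have a fitted effect of over 60% in size.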 In short, it runs like this: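 Acute cytotoxicity is scored as concentration-dependent loss of cellular ATP in a human lymphoblastoid line after 24 hr treatment at 37 C. ATP is quantified by luciferase luminescence.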
Assay [10] is described as follows: Cell Viability - LYMP2-010 (AID 981).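 Note: cells exposed to compound for 24 hours at 37 °C; nearly all actives have a fitted effect of over 55% in size.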 Put shortly: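 Acute toxicity is scored as a concentration-dependent loss of cellular ATP in human lymphoblastoid cells after 24 hr compound exposure in complete medium. Tetraoctylammonium bromide is the positive control.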
Assay [11] can be described thus: Cell Viability - LYMP2-012 (AID 982).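 Note: cellular ATP by luciferase luminescence where a drop means cytotoxicity; cells exposed to compound for one day before reading; nearly all actives have a fitted effect of over 55% in size.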
Assay [12] is described as follows: Cell Viability - LYMP2-014 (AID 983).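 Note: series mostly up to about 92 µM; cells exposed to compound for 24 h at 37 °C; nearly all actives have a fitted effect of over 50% in size.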 Put shortly:
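Decrease in intracellular ATP after 24 hr treatment at 37 C, measured by luciferase luminescence, indicated cytotoxicity. Concentration-response data were fitted with the standard Hill equation to give AC50.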

Assay [13] in a line: Cell Viability - LYMP2-016 (AID 984). Put shortly:
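Cells were seeded at 2500 per well and rested 5 hr before a 24 hr compound exposure at 37 C. Viability was then gauged as cellular ATP by luciferase luminescence, with AC50 values fitted to the Hill equation.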

Assay [14] in a line: Cell Viability - LYMP2-018 (AID 985). Note: nearly all actives have a fitted effect of over 50% in size. Put shortly:
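Acute cytotoxicity is scored as a concentration-dependent drop in intracellular ATP after 24 hr exposure of the lymphoblastoid line in complete culture medium, measured by luciferase luminescence. Potency is expressed as AC50 from Hill modelling.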

The nature of assay [15]: Cell Viability - LYMP2-020 (AID 986). In short, it runs like this: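 Acute cytotoxicity in a human lymphoblastoid line is scored as a concentration-dependent fall in cellular ATP after 24 hr at 37 C in complete medium. The positive control is tetraoctylammonium bromide, and potency is given as Hill-fit AC50.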
Assay [16] can be described thus: Cell Viability - LYMP2-022 (AID 987). Note: nearly all actives have a fitted effect of over 55% in size. In short, it runs like this: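 Acute toxicity in a human lymphoblastoid line is scored as decreased intracellular ATP after 24 hr compound treatment at 37 C. ATP is measured by CellTiter-Glo luminescence; curves are fitted with the Hill equation to give AC50.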
Assay [17] is described as follows: Cell Viability - LYMP2-024 (AID 988). Note: nearly all actives have a fitted effect of over 60% in size. Put shortly:
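Acute toxicity is measured as concentration-dependent loss of intracellular ATP in a human lymphoblastoid line treated 24 hours at 37 C. Luciferase luminescence quantifies ATP; AC50 values come from standard Hill-equation modelling.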

Assay [18] can be described thus: Cell Viability - LYMP2-026 (AID 989).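 Note: cells exposed to compound for 24 h at 37 °C; nearly all actives have a fitted effect of over 50% in size.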 In short, it runs like this:
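Concentration-dependent loss of intracellular ATP in human lymphoblastoid cells after 24 hr at 37 C, quantified by luciferase luminescence. AC50 derived from standard Hill equation.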

Assay [19] in a line: Cell Viability - LYMP1-002 - Assay at 24 hr (AID 993). Put shortly:
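qHTS, LYMP1-002 lymphoblastoid, 24 h cpd, 37 C, CellTiter-Glo ATP luminescence; AC50 via Hill eq.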

Assay [20] in a line: Cell Viability - LYMP1-002 - Assay at 40 hr (AID 994). Note: nearly all actives have a fitted effect of over 60% in size. In short, it runs like this:
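Viability in the human lymphoblastoid line was measured as intracellular ATP via CellTiter-Glo after 40 hr compound exposure. Tetraoctylammonium bromide served as positive control.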

SMILES strings stand for the structures. Records with an inconclusive call do not appear. Activity calls are given as the source filed them. Unless noted, calls come from the whole dose curve; as a rule, active = well fitted curve in the direction sought with a large enough effect; inconclusive = small, poorly fitted or top-dose-only effect, or another doubt; inactive = no such curve, though single readings can be large; an effect the other way counts as inactive or inconclusive.

Estrogen receptor (Homo sapiens), sequence (P03372 whole entry, looked up): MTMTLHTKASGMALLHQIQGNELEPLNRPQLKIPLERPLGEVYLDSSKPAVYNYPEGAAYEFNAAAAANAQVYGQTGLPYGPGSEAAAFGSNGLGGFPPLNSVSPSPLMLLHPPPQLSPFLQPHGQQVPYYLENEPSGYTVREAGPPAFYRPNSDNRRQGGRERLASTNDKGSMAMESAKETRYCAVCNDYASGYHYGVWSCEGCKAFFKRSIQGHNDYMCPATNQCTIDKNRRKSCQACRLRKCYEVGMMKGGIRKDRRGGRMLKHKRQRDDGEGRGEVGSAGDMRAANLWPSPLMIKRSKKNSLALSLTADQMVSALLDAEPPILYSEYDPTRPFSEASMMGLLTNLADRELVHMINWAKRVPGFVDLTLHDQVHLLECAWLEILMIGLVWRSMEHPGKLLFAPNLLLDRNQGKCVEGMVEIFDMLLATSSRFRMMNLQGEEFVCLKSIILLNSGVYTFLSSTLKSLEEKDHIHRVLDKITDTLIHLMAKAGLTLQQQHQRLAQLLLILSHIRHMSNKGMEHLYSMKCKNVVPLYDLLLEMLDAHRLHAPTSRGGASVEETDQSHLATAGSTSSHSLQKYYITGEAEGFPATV

As to `C/C=C(\C)C(=O)O[C@@H]1[C@@H](C)[C@]2(O)C3C=C(C)C(=O)[C@@]3(O)CC(CO)=C[C@H]2C2C(C)(C)[C@@]21OC(=O)C(C)CC` (stereo partly drawn), the Potency entry in assay [1] is “inactive”.
With `C[C@@H]1Cc2c(Cl)cc(C(=O)N[C@@H](Cc3ccccc3)C(=O)O)c(O)c2C(=O)O1`, the Potency in assay [2] is 44.7 µM (active).
With `Cc1cccc(NC(=O)c2ccc(C(F)(F)F)cc2C(=O)O)n1`, the Potency result in assay [1] is “inactive”.
Turning to `O=Cc1ccccc1`, the compound was called inactive in assay [3], in [4], in assay [5], in assay [6], in [7] and in assay [8]. The call in [9], in assay [11], in assay [12], in assay [13], in assay [14] and in assay [15] was inactive. Further, the call in [16], in assay [17], in assay [18] and in assay [19] was inactive. For the same compound, the Potency entry in [10] and in [20] was “inactive” throughout.
With `COC(=O)c1ccccc1C(=O)OC`, the call in [3], in assay [4], in assay [5], in assay [6], in assay [7] and in [8] was inactive. For the same compound, the call in assay [9], in assay [11], in [12], in assay [13], in assay [14] and in assay [15] was inactive. The result in assay [16], in [17], in [18] and in assay [19] was inactive. In addition, the Potency result in [10], in assay [20] and in assay [2] was “inactive” throughout.
As to `CCOc1cc(C=O)ccc1O`, the call in assay [3], in assay [4], in [5], in [6], in assay [7] and in assay [8] was inactive. In addition, the call in assay [9], in assay [11], in assay [12], in assay [13], in [14] and in [15] was inactive. The outcome in assay [16], in [17], in [18] and in assay [19] was inactive. For the same compound, the Potency entry in assay [10] and in assay [20] was “inactive” in each case.
